Several values for one entry are separate records, joined by “and”; a condition that tells them apart may be missing. Equal values may be shown once. The campaign covered roughly 5,500 compounds. About 2,000 (36%) were called active. Another 18% or so got no clear call; they are omitted. Cut-off read from the data, not from the text of the source: active = normalized growth mostly below about 0.91 (no sharp cut-off); inconclusive = no clear call, values can overlap the other calls; inactive = mostly above about 0.92. The list shows a part of the results.
Test: chemical genetic growth profiling, strain panel (AID 1159580);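 note: tested at 20 µM; growth read once vehicle control cultures reached saturation at 30 °C; 1 = growth at the plate median or of vehicle wells; lower values mean less growth of the strain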
Conditions: S. cerevisiae deletion strains, growth OD

Measured: normalized growth

COc1ccc2c(c1)[nH]c1c(C)nccc12
inactive: locus YAL013W, strain DEP1, stronger effect = lower value 1.02 | locus YAL021C, strain ccr4, stronger effect = lower value 0.978 | locus YAL026C, strain drs2, stronger effect = lower value 1 | locus YAL030W, strain snc1, stronger effect = lower value 1 | locus YBL061C, strain skt5, stronger effect = lower value 0.993 | locus YBR009C, strain hhf1, stronger effect = lower value 0.992 | locus YBR021W, strain FUR4, stronger effect = lower value 1.03 | locus YBR023C, strain chs3, stronger effect = lower value 1 | locus YBR171W, strain sec66, stronger effect = lower value 0.987 | locus YBR229C, strain ROT2, stronger effect = lower value 1.02 | locus YBR231C, strain swc5, stronger effect = lower value 0.994 | locus YBR279W, strain paf1, stronger effect = lower value 0.991 | locus YCL011C, strain gbp2, stronger effect = lower value 1.01 | locus YCL016C, strain dcc1, stronger effect = lower value 1 | locus YCL029C, strain bik1, stronger effect = lower value 0.968 | locus YCL061C, strain MRC1, stronger effect = lower value 0.994 | locus YCL069W, strain vba3, stronger effect = lower value 0.995 | locus YCR088W, strain abp1, stronger effect = lower value 1 | locus YDL005C, strain med2, stronger effect = lower value 0.994 | locus YDL035C, strain GPR1, stronger effect = lower value 0.998 | locus YDL040C, strain nat1, stronger effect = lower value 0.995 | locus YDL074C, strain BRE1, stronger effect = lower value 1.03 | locus YDL101C, strain DUN1, stronger effect = lower value 1.01 | locus YDL134C, strain PPH21, stronger effect = lower value 1.02 | locus YDL185W, strain tfp1, stronger effect = lower value 0.968 | locus YDL192W, strain arf1, stronger effect = lower value 0.979 | locus YDR001C, strain nth1, stronger effect = lower value 0.991 | locus YDR069C, strain doa4, stronger effect = lower value 0.997 | locus YDR101C, strain arx1, stronger effect = lower value 0.987 | locus YDR137W, strain rgp1, stronger effect = lower value 1.01 | locus YDR150W, strain NUM1, stronger effect = lower value 0.978 | locus YDR159W, strain sac3, stronger effect = lower value 1.01 | locus YDR162C, strain NBP2, stronger effect = lower value 1.02 | locus YDR195W, strain ref2 1.01 | locus YDR297W, strain sur2, stronger effect = lower value 0.999 | locus YDR318W, strain mcm21, stronger effect = lower value 0.986 | locus YDR334W, strain swr1, stronger effect = lower value 0.991 | locus YDR335W, strain msn5, stronger effect = lower value 0.994 | locus YDR388W, stronger effect = lower value 0.98 | locus YDR392W, strain spt3, stronger effect = lower value 0.991 | locus YDR502C, strain sam2, stronger effect = lower value 0.995 | locus YEL003W, strain gim4, stronger effect = lower value 0.988 | locus YEL037C, strain rad23, stronger effect = lower value 0.991 | locus YEL061C, strain CIN8 (second series), stronger effect = lower value 0.99 | locus YEL061C, strain CIN8, stronger effect = lower value 1.01 | locus YER015W, strain faa2, stronger effect = lower value 0.988 | locus YER016W, strain bim1, stronger effect = lower value 0.997 | locus YER110C, stronger effect = lower value 0.969 | locus YER111C, strain swi4, stronger effect = lower value 0.998 | locus YER155C, strain BEM2 (second series), stronger effect = lower value 0.95 | locus YER155C, strain BEM2, stronger effect = lower value 1.01 | locus YER167W, strain BCK2, stronger effect = lower value 1 | locus YFR010W, strain ubp6, stronger effect = lower value 0.982 | locus YGL078C, strain dbp3, stronger effect = lower value 0.972 | locus YGL086W, strain mad1, stronger effect = lower value 0.981 | locus YGL167C, strain pmr1, stronger effect = lower value 0.991 | locus YGL173C, strain kem1, stronger effect = lower value 0.999 | locus YGL227W, strain vid30, stronger effect = lower value 0.984 | locus YGL240W, strain doc1, stronger effect = lower value 0.989 | locus YGL248W, strain PDE1, stronger effect = lower value 1.02 | locus YGL253W, strain hxk2, stronger effect = lower value 0.995 | locus YGR078C, strain PAC10, stronger effect = lower value 1.03 | locus YGR135W, strain pre9, stronger effect = lower value 0.981 | locus YGR229C, strain SMI1, stronger effect = lower value 1.07 | locus YGR252W, strain gcn5, stronger effect = lower value 0.931 | locus YHR013C, strain ard1, stronger effect = lower value 1.01 | locus YHR027C, strain rpn1, stronger effect = lower value 0.991 | locus YHR030C, strain SLT2, stronger effect = lower value 1.01 and 1.02 | locus YHR079C, strain IRE1 (second series), stronger effect = lower value 0.988 | locus YHR079C, strain IRE1, stronger effect = lower value 1.03 | locus YHR094C, strain hxt1, stronger effect = lower value 0.963 | locus YHR129C, strain ARP1, stronger effect = lower value 1.01 | locus YHR142W, strain chs7, stronger effect = lower value 1.01 | locus YHR200W, strain rpn10, stronger effect = lower value 0.97 | locus YIL066C, strain RNR3, stronger effect = lower value 1.02 | locus YIL073C, strain SPO22, stronger effect = lower value 0.887 | locus YIL125W, strain kgd1, stronger effect = lower value 0.986 | locus YIR030C, strain dcg1, stronger effect = lower value 0.994 | locus YJL092W, strain hpr5, stronger effect = lower value 0.996 | locus YJL095W, strain BCK1 (second series), stronger effect = lower value 1 | locus YJL095W, strain BCK1, stronger effect = lower value 1.07 and 1.01 | locus YJL115W, strain asf1, stronger effect = lower value 0.979 | locus YJL129C, strain trk1, stronger effect = lower value 0.987 | locus YJL134W, strain LCB3, stronger effect = lower value 1.01 | locus YJL154C, strain vps35, stronger effect = lower value 1 | locus YJL164C, strain tpk1, stronger effect = lower value 0.997 | locus YJL166W, strain qcr8, stronger effect = lower value 0.991 | locus YJL168C, strain set2, stronger effect = lower value 0.996 | locus YJL187C, strain SWE1 (second series), stronger effect = lower value 1.01 | locus YJR043C, strain POL32, stronger effect = lower value 0.989 | locus YJR066W, strain TOR1, stronger effect = lower value 0.972
